# “And” between values parts separate entries of the source, which are not always exact repeats. Equal entries are not always repeated. The whole screen tested about 420,000 compounds, of which about 50,000 (12%) were called active. Inconclusive results (about 26%) are left out. Calls come from the whole dose curve; as a rule, active = well fitted inhibition curve with a large enough effect; inconclusive = small, poorly fitted or top-dose-only effect; inactive = flat fitted curve, though single readings scatter. The entries come from a sample that favours actives as a whole.
# Assay: qHTS for Inhibitors of human tyrosyl-DNA phosphodiesterase 1 (TDP1): qHTS in cells in presence of CPT; note: nearly all actives have a fitted effect of over 55% in size
# Conditions: chicken DT40 Tdp1-/-;hTDP1 cells + 20 nM CPT, ATP luminescence, 48 h; series mostly up to 46.2 µM; activity change, negative = growth inhibition: at the top concentration
# In short: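 Chicken DT40 Tdp1-/- cells complemented with human TDP1, 400 cells/well, exposed to compounds plus 20 nM camptothecin for at least 48 h at 37 C; viability read as ATP content by CellTiter-Glo luminescence.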
# % is set by controls: 0 for no effect and ±100 for the full control effect; potency is the fitted concentration of half-maximal effect.
SMILES,"activity change, negative = growth inhibition",Potency
CCC(=O)c1ccc(OCC(=O)OCC(=O)N2CCc3ccccc3C2)cc1,-2.43% (inactive),
O=C(C(=O)N1CCN(c2ccccc2)CC1)c1ccc2c(c1)OCO2,1.72% (inactive),
CC1CCN(c2ccc3c(c2)S(=O)(=O)c2cc(C(=O)O)ccc2C3=O)CC1,6.79% (inactive),
C/C(=N\NC(=O)C1(C)CC1(Br)Br)c1ccc(C)cc1C (stereo not given),-18.8% (inactive),
OC1CSc2nc3ccccc3n2C1 (stereo not given),8.44% (inactive),
O=[N+]([O-])c1ccc(C=Nc2ccc(Cl)cc2Cl)s1,,6.51 µM (active)
NC(=O)N1CCc2ccccc21,-8.45% (inactive),
COCCc1nn2c(=O)cc(COC(=O)c3cc(OC)c(OC)c(OC)c3)nc2s1,-7.66% (inactive),
c1ccc(-c2cc(-c3ccccc3)[nH]n2)cc1,-3.11% (inactive),
O=C(c1ccc(C(F)(F)F)cc1)N1CCC(c2nc(-c3ccc(S(=O)(=O)N4CCCC4)cc3)no2)CC1,,20.6 µM (active)
COc1ccc(CCNC(=O)COC(=O)C2CCCCC2)cc1,-9% (inactive),
CC(=O)Nc1ccc(S(=O)(=O)NCCC(=O)N2CCN(c3ccccc3Cl)CC2)cc1,,20.6 µM (active)
O=C(NCCC1CCCCN1S(=O)(=O)c1ccc(Cl)cc1)C(=O)NCc1ccco1 (stereo not given),,16.4 µM (active)
COc1ccc(C(=O)CN(C(=O)c2ccc(Cl)cc2)N2C(=O)c3ccccc3C2=O)cc1,-24.3% (inactive),
COc1cc(C#Cc2ccc3cc(CCCO)oc(=O)c3c2)cc(OC)c1,,0.651 µM (active)
CCOc1ccc(S(=O)(=O)NCCC(=O)NCC2CCCO2)cc1 (stereo not given),4.72% (inactive),
CCOC(=O)c1cc2c(n(-c3ccc(C)cc3)c1=O)CCCC2=O,-0.219% (inactive),
CCOC(=O)CNC(=O)c1nn(-c2cccc(OC)c2)c(=O)c2ccccc12,4.95% (inactive),
O=C(CN1C(=O)COc2ccc(Cl)cc21)Nc1ccc(N2CCOCC2)cc1,-2.92% (inactive),
Cc1ccccc1OCC(=O)Nc1nc(C)c(C(=O)N(C)C)s1,-13.6% (inactive),
CCOC(=O)n1c(SCC(=O)N(CC)CC)nc2ccccc21,-5.32% (inactive),
C[C@H](NC(=O)C1CC(=O)N(c2ccc3c(c2)OCCO3)C1)C(=O)N1CCC(C(=O)O)CC1 (stereo not given in full),-0.349% (inactive),
O=C(NCC(=O)N1CCC2(CC1)NCCc1[nH]cnc12)c1ccc(Br)cc1,-15.1% (inactive),
Cc1ccc2nc(Nc3ccccc3O)nc(-c3ccccc3)c2c1,-22.7% (inactive),
CCOC(=O)C1CCN(CC(=O)Nc2ccc(OC)c(S(=O)(=O)N3CCCCC3)c2)CC1,-23.6% (inactive),
Nn1cnnc1N/N=C/c1cc([N+](=O)[O-])c(Cl)cc1Cl,1.95% (inactive),
CCN(CC)S(=O)(=O)c1ccc2c(c1)nc(CN(C)C(=O)Nc1ccc(Cl)cc1)n2C,,18.4 µM (active)

SMILES,"activity change, negative = growth inhibition",Potency
C[C@H]1COc2cc(N3CCSCC3)ccc2S(=O)(=O)N1,-19.2% (inactive),
O=C(N/N=C/c1ccco1)c1csc2c1CCCC2,-2.91% (inactive),
CC(=O)Nc1ccc(SCC(=O)NC(=O)c2ccc(Cl)cc2)cc1,-14.9% (inactive),
CC(=O)Nc1cccc(C(=O)OCN2C(=O)c3ccccc3C2=O)c1,0.81% (inactive),
COc1cccc(CN(C)CC2CCCN(CCc3ccc(Cl)cc3)C2)c1OC (stereo not given),,16.4 µM (active)
Cc1ccc(Nc2c(-c3ccc(Cl)cc3)nc3sccn23)c(C)c1,-11.5% (inactive),
Cc1ccc(S(=O)(=O)N2CC[C@H]3[C@@H](C2)C(=O)C[C@@H](c2ccccc2)N3S(=O)(=O)c2ccc(C)cc2)cc1,-12.4% (inactive),
O=C(COc1ccc(/C=N/NS(=O)(=O)c2ccccc2)cc1)NCCc1ccccc1,-22.2% (inactive),
COC(=O)C[C@H]1C=C[C@@H](NS(=O)(=O)c2ccc(C)cc2)[C@@H](CO)O1,13.9% (inactive),
COc1cc(OC)cc(-c2c(-c3cccs3)c3cc(-c4ccc(OC)nc4)ccc3n2C)c1,,20.6 µM (active)
O=C(NC(=S)Nc1ccc(Cl)c(C(=O)O)c1)c1cncc(Br)c1,2.05% (inactive),
CCc1nc2c(OCc3ccc(Cl)cc3Cl)cccn2c1N(C)C(=O)C(C)C,,7.31 µM (active)
CCOC(=O)C(C)n1cnc2c(nnn2-c2cccc(OC)c2)c1=O (stereo not given),-3.77% (inactive),
O=C(OCC(=O)N1CCCC1=O)c1cc(S(=O)(=O)N2CCOCC2)ccc1Cl,3.27% (inactive),
COc1cc(NS(=O)(=O)c2ccc(NC(=S)NC(=O)c3ccc(Br)cc3)cc2)ncn1,-7.13% (inactive),
C[C@]12c3[nH]c4ccc(Cl)cc4c3CCN1C(=O)[C@@H](CC(=O)NCCCn1ccnc1)C[C@@H]2C(=O)N1CCOCC1,-15.4% (inactive),
COc1ccc(N)c(C)c1,5.04% (inactive),
COc1ccccc1C1C(C(N)=O)=C(C)Nc2nc(CCCO)nn21 (stereo not given),-0.304% (inactive),
N=C1C(c2nc3ccccc3[nH]2)=C(O)CN1NC(=O)c1c[nH]c2ccccc12,4.83% (inactive),
NS(=O)(=O)c1ccc2nc(NC(=O)COc3ccccc3)sc2c1,-3.67% (inactive),
CCOC(=O)c1ccccc1NC(=O)CSc1nc2c(sc(=S)n2CC)c(=O)[nH]1,-25.9% (inactive),
CN(C(=O)COC(=O)Cn1cnc2c1c(=O)n(C)c(=O)n2C)C1(C#N)CCCCC1,-11.2% (inactive),
Cc1ccc(C23CC4CC(CC(C(=O)NCC(=O)O)(C4)C2)C3)cc1,-0.354% (inactive),
COc1ccccc1C(=O)Nc1ccc(C)c(S(=O)(=O)N2CCCCC2)c1,,20.6 µM (active)
COC(=O)CSc1snnc1-c1ccc(Cl)c(Cl)c1,4.95% (inactive),
COc1ccc(-c2onc3ccc(C(C)=O)cc23)cc1,-25.5% (inactive),
CC(=O)c1cc(CN2CCC(n3nccc3NC(=O)c3ccccc3Cl)CC2)cs1,4.13% (inactive),

SMILES,"activity change, negative = growth inhibition",Potency
Cc1ccc(C)c(N2CCN(S(=O)(=O)c3ccc4c(c3)oc(=O)n4C)CC2)c1,-18.2% (inactive),
O=C(Nc1nonc1-c1ccc(Cl)cc1)c1ccco1,-16.8% (inactive),
Cc1ccc(NC(=O)C(C)OC(=O)C2CC3CCCC(C2)C3=O)cc1S(=O)(=O)N1CCOCC1 (stereo not given),5.1% (inactive),
CCCc1c(-c2ccccc2F)ncn1Cc1ccccc1OC,,1.3 µM (active)
O=C(CSc1nc(=O)n(Cc2cccnc2)c2c1CCC2)Nc1ccc(F)cc1F,-2.59% (inactive),
CCOC(=O)c1ccc(CS(=O)c2ccc(Cl)cc2)o1 (stereo not given),-18.3% (inactive),
Cc1cccc(OCC(=O)NCCNC(=O)c2cccnc2)c1,-1.32% (inactive),
OC(c1nc2ccc(F)cc2[nH]1)C(O)c1nc2ccc(F)cc2[nH]1 (stereo not given),1.53% (inactive),
CS(=O)(=O)N(Cc1nc2sc3c(c2c(=O)[nH]1)CCCC3)C1CCCCC1,,20.6 µM (active)
CCOc1ccc2[nH]c3nc(SCC(=O)NC4CCCC4)nnc3c2c1,,5.17 µM (active)
CC(=O)NCc1ccc(-c2csc(NC(=O)CCCc3nc4ccccc4c(=O)[nH]3)n2)cc1,-23.3% (inactive),
Cc1ccccc1-c1nc(CS(=O)(=O)CC(=O)NC(C)c2ccccc2)c(C)o1 (stereo not given),,16.4 µM (active)
O=C1C=CN2CCCC2CC1 (stereo not given),,16.4 µM (active)
O=C(NCCS(=O)(=O)NCc1ccc(Cl)cc1)c1ccccc1,-3.08% (inactive),
COc1ccc(-c2csc(NC(=O)CCCc3cccs3)n2)cc1,-23.6% (inactive),
Cc1nc2ccc(S(=O)(=O)N(C)CC(=O)NC(C)c3ccccc3)cc2s1 (stereo not given),-11.6% (inactive),
NC1=NC2(CCCCC2)N(c2ccc(F)cc2F)C(N)=N1,-0.0169% (inactive),
COc1ccc(-c2c(C)nn3c(N4CCC(C(=O)N5CCCCC5)CC4)cc(C)nc23)cc1OC,-7.26% (inactive),
Cc1cc(C)c2nc(-c3cccnc3)cc(C(=O)Nc3ccc(S(=O)(=O)Nc4onc(C)c4C)cc3)c2c1,8.61% (inactive),
CCCCc1cc2c(s1)CCCC/C2=N/O,-6.51% (inactive),
CC(=O)C1=C(C)NC(=O)NC1c1cc(Br)ccc1OCC#N (stereo not given),-0.357% (inactive),
c1ccc(NCc2cccc3ccccc23)nc1,-7.92% (inactive),
CCOc1ccc(OCc2cccc(C(=O)N(CC)CC)c2)cc1,,20.6 µM (active)
CCc1cccc(C)c1NS(=O)(=O)c1ccc(-c2cc(C)no2)s1,,0.411 µM (active)
CC(=O)N1CCc2c(sc(NC(=O)CCS(=O)(=O)c3ccccc3)c2C#N)C1,,20.6 µM (active)
Nc1nc(Sc2ncccc2[N+](=O)[O-])n[nH]1,-12% (inactive),
O=C(NCCc1c[nH]c2ccccc12)c1cccc(Br)c1,-16.9% (inactive),

SMILES,"activity change, negative = growth inhibition",Potency
Cc1ccsc1CN(C(=O)c1oc2ccc(Br)cc2c1C)C1CCS(=O)(=O)C1 (stereo not given),,9.2 µM (active)
O=C(c1ccco1)N1CCN(C(=O)C2CC(c3ccc(F)cc3)=NO2)CC1 (stereo not given),-27.3% (inactive),
COc1cc(C(=O)N(Cc2ccc(C(C)C)cc2)C2CCS(=O)(=O)C2)cc(OC)c1OC (stereo not given),-0.678% (inactive),
COc1cccc(-n2c(=O)c3c(C)c(C(=O)N(C)C)sc3n(Cc3cccc(C)c3)c2=O)c1,-18.9% (inactive),
O=S(=O)(NCCc1csc(-c2ccccc2)n1)c1cccnc1,-19.1% (inactive),
Cc1cccc(CNC(=O)c2cnn(-c3nccc(-c4ccccc4F)n3)c2C2CC2)n1,-0.952% [at 9.04 µM] (inactive),
CCN(CCCNC(=O)c1c(C)oc2ncn(CC(C)C)c(=O)c12)Cc1ccccc1,0.204% (inactive),
COc1cc(NC(=O)c2cncc(-c3ccc(C#N)cc3)c2)cc(C(=O)Nc2cccc(C(F)(F)F)c2)c1,,8.2 µM (active) and 16.4 µM (active)
O=C(CCC(=O)N/N=C/c1ccc(Br)o1)N/N=C/c1ccc(Br)o1,-1.67% (inactive),
CC(=O)N1CCc2cc(S(=O)(=O)NC3CCCCC3)ccc21,-29.4% (inactive),
COc1ccc(S(=O)(=O)N2CCOCC2)cc1NC(=O)Cc1coc2cc(C)ccc12,-12.2% (inactive),
COc1ccnc(Oc2ccccc2)n1,28.3% (inactive),
O=C(Nc1ccc(Br)cn1)c1ccc([N+](=O)[O-])o1,,2.06 µM (active)
Cc1cccc(NC(=O)NC(=S)NC(=O)c2ccccc2)c1,,8.2 µM (active)
COc1ccccc1-n1c(C)nc2cc(C(=O)NCc3ccc4c(c3)OCO4)ccc21,-2.89% (inactive),
COC(=O)c1ccccc1NS(=O)(=O)c1ccc2c(c1)CCCN2C(C)=O,-17% (inactive),
O=C(CSC(=S)N1CCOCC1)c1cc(Br)cc(Br)c1O,4.78% (inactive),
O=S(=O)(Cc1cc(Sc2ccccc2)nc(-c2ccccc2)n1)c1ccccc1,,23.1 µM (active)
CC(C)[C@@H](C(=O)O)N(Cc1cccc(CN([C@H](C(=O)O)C(C)C)S(C)(=O)=O)c1)S(C)(=O)=O,-12.6% (inactive),
CCSc1ncc(Cl)c(C(=O)Nc2c(C(=O)c3ccccc3)oc3ccccc23)n1,0.0067% (inactive),
CCn1c(CSc2nc(C)cc(C)n2)nnc1SCC(N)=O,16% (inactive),
COc1ccccc1NC1=NC2(CCCC2)N=C(N)N1,-12.7% (inactive),
Nc1ccccc1SC(C[N+](=O)[O-])c1ccccc1 (stereo not given),,4.11 µM (active)
COCCN(C(=O)CC1CCCCC1)c1c(N)n(CC(C)C)c(=O)[nH]c1=O,-7.04% (inactive),
